# Inconclusive results are not listed. The source made the active and inactive calls. How the source made its calls: active means hit-call score of the fitted dose curve at least 0.9, where 1 is the maximum; inconclusive means response in the unintended direction; inactive means score below 0.9.
# Target: human Microtubule Affinity Regulating Kinase 1 (MARK1), MARK1 (gene 4139) (UniProt Q9P0L2)
# Experiment: NVS_ENZ_hMARK1: NovaScreen (NVS) Enzymatic Assay for human Microtubule Affinity Regulating Kinase 1 (MARK1)
# Method: NVS_ENZ_hMARK1 is a biochemical, single-readout assay that uses extracted gene-proteins in a cell-free assay. Measurements were taken 1 hour after chemical dosing in a 384-well plate.NVS_ENZ_hMARK1 is one of one assay component(s) measured or calculated from the NVS_ENZ_hMARK1 assay. It is designed to make measurements of enzyme activity, a form of enzyme reporter, as detected with fluorescence intensity signals by Fluorescence and electrophoretic mobility shift technology.Data from the assay component NVS_ENZ_hMARK1 was analyzed into 1 assay endpoint. This assay endpoint, NVS_ENZ_hMARK1, was analyzed in the positive analysis fitting direction relative to DMSO as the negative control and baseline of activity. Using a type of enzyme reporter, loss-of-signal activity can be used to understand changes in the enzymatic activity as they relate to the gene MARK1. Furthermore, this assay endpoint can be referred to as a primary readout, because this assay has produced multiple assay endpoints where this one serves a enzymatic activity function. To generalize the intended target to other relatable targets, this assay endpoint is annotated to the kinase intended target family, where the subfamily is serine/threonine kinase.
# Binding assays used specific radioligands (tritiated, iodinated) with non-radioactive competitive displacement ligands in agonist or antagonist protocols (as indicated) and various reference compounds and inhibitors to titrate specific binding to receptors and transporters. Most enzyme assays (CYPs, kinases, phosphatases, proteases, HDACs) used recombinant protein and specific substrates (fluorescence mostly, some colorimetric and radioactive) and inhibitors, followed by a biochemical separation of substrate and product. All assays for the biochemical HTS were initially run in duplicate at a single concentration (10 uM for CYP450 assays and 25 uM for all others). Assay-chemical combinations meeting a pre-defined threshold (e.g., 30% inhibition and other criteria defined below) were then run in singleton concentration-response format with maximum concentration of 20 uM for CYPs and 50 uM for all others. Each assay was run with positive and negative controls, and concurrent controls on every plate. The follow-up (secondary) screen tested active chemical-pairs in concentration series, as well as a few additional assays not tested in the primary screen, some selected negative inactives, and several cases re-run in the concentration series for confirmatory purposes.
# Sequence of human Microtubule Affinity Regulating Kinase 1 (MARK1), MARK1 (gene 4139) (Q9P0L2 whole entry, looked up): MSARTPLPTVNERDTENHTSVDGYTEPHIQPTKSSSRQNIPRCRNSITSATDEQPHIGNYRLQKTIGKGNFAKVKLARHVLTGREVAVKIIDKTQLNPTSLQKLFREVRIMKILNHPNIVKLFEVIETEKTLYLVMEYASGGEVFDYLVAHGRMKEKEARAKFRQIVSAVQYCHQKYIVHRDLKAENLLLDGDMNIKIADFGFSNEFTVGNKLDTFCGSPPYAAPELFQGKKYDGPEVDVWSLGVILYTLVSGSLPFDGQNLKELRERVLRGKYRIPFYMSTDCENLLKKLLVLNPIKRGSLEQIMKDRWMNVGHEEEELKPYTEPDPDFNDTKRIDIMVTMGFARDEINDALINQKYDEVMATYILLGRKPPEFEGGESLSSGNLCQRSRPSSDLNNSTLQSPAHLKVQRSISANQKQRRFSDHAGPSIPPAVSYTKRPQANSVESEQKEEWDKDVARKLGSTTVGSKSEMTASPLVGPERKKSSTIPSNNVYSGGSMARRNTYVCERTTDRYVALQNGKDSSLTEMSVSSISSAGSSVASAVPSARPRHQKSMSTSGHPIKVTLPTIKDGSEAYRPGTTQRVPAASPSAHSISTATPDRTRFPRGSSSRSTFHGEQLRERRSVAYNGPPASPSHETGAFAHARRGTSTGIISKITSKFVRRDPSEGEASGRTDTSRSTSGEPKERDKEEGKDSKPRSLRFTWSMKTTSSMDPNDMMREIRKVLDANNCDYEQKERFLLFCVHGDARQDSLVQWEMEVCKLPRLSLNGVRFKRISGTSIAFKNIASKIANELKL
SMILES,outcome,AC50
CCOP(=S)(OCC)Oc1nc(Cl)n(C(C)C)n1,inactive,–
N#CSCSC#N,inactive,–
COC(=O)c1ccccc1S(=O)(=O)NC(=O)N(C)c1nc(C)nc(OC)n1,inactive,–
CCNC(=O)NC(=O)C(C#N)=NOC,inactive,–
COP(=S)(OC)Oc1nc(Cl)c(Cl)cc1Cl,inactive,–
O=S(=O)(O)C(F)(F)C(F)(F)C(F)(F)C(F)(F)C(F)(F)C(F)(F)C(F)(F)C(F)(F)F,–,36.8 µM (active)
O=C(O)C(F)(F)C(F)(F)C(F)(F)C(F)(F)C(F)(F)C(F)(F)C(F)(F)F,inactive,–
CNC(=S)S,inactive,–
COc1nc(C)nc(NC(=O)NS(=O)(=O)c2ccccc2CCC(F)(F)F)n1,inactive,–
CCOP(=O)(OCC)Oc1nc(Cl)c(Cl)cc1Cl,inactive,–
Nc1c(Cl)cc([N+](=O)[O-])cc1Cl,inactive,–
CN(C)[C@@H]1C(=O)C(C(N)=O)=C(O)[C@@]2(O)C(=O)C3=C(O)c4c(O)cccc4[C@@](C)(O)[C@H]3[C@H](O)[C@@H]12,–,18 µM (active)

# Reference: PubChem BioAssay AID2283179 (EPA ToxCast)
